The source of these data is PubChem BioAssay (Tox21).

Inconclusive results are not listed. The source made the active and inactive calls. Unless noted, calls come from the whole dose curve; as a rule, active = well fitted curve in the direction sought with a large enough effect in the repeat runs; inconclusive = weak or mixed curves; inactive = no such curve, though single readings can be large; an effect the other way counts as inactive or inconclusive.

A short description of assay [1]: qHTS assay to identify small molecule antagonists of the glucocorticoid receptor (GR) signaling pathway - cell viability counter screen (AID 720693). Note: nearly all actives have a fitted effect of over 55% in size. Note: potency is the fitted concentration of half-maximal effect. On the technique in general: In qHTS, concentration-response curves come from the screen itself.
A short description of assay [2]: qHTS assay for identifying genotoxic compounds that show differential cytotoxicity against isogenic chicken DT40 cell lines with known DNA damage response pathways - wild type cell line (AID 743012). Note: nearly all actives have a fitted effect of over 60% in size. Note: potency is the fitted concentration of half-maximal effect. In outline:
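Wild type DT40, 300 cells/well, ~0.5 h settle at 37 C/5% CO2; compounds in DMSO added by pintool; 40 h at 37 C/5% CO2; CellTiter-Glo, 30 min RT; luminescence.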

Assay [3] can be described thus: qHTS assay for identifying genotoxic compounds that show differential cytotoxicity against isogenic chicken DT40 cell lines with known DNA damage response pathways - Rev3 mutant cell line (AID 743014). Note: nearly all actives have a fitted effect of over 55% in size. Note: potency is the fitted concentration of half-maximal effect.
A short description of assay [4]: qHTS assay for identifying genotoxic compounds that show differential cytotoxicity against isogenic chicken DT40 cell lines with known DNA damage response pathways - Rad54/Ku70 mutant cell line (AID 743015). Note: nearly all actives have a fitted effect of over 60% in size. Note: potency is the fitted concentration of half-maximal effect.
The nature of assay [5]: qHTS assay to identify small molecule antagonists of the androgen receptor (AR) signaling pathway using the MDA cell line - cell viability counter screen (AID 743041; note: nearly all actives have a fitted effect of over 45% in size; note: potency is the fitted concentration of half-maximal effect). In short, it runs like this:
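MDA-kb2 AR-luc human breast carcinoma cells (MMTV-luciferase, AR/GR responsive) were treated with compounds plus R1881 agonist for 16 h at 37 °C. Viability was read as CellTiter-Fluor fluorescence in the same wells as the reporter assay.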

Assay [6] can be described thus: qHTS assay to identify small molecule antagonists of the androgen receptor (AR) signaling pathway - cell viability counter screen (AID 743033; note: nearly all actives have a fitted effect of over 45% in size).
Assay [7] addresses Androgen receptor (Homo sapiens) (UniProt P10275). As to the kind of experiment: qHTS assay to identify small molecule antagonists of the androgen receptor (AR) signaling pathway (AID 743035; active = well fitted inhibition curve with a large enough effect in the signal ratio in the repeat runs, not every such curve was filed as active; the % refers to the signal ratio). In short, it runs like this:
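Fluorescence from a beta-lactamase FRET substrate (LiveBLAzer B/G, 2 h, room temperature) measured inhibition of R1881-stimulated signaling in GeneBLAzer AR-UAS-bla HEK293 cells exposed to compound for 16 h at 37C.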

Assay [8] has the same target. As to the kind of experiment: qHTS assay to identify small molecule agonists of the androgen receptor (AR) signaling pathway (AID 743036; active = well fitted activation curve with a large enough effect in the signal ratio in the repeat runs, with a control signal flat, not every such curve was filed as active; the % refers to the signal ratio). In outline: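 Screening used 2,000 AR-bla HEK293 cells per well, treated 16 h at 37C with test compounds in DMSO alongside positive and DMSO-only controls; beta-lactamase activity was then read by LiveBLAzer B/G FRET fluorescence after 2 h at room temperature.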

Assay [9] shares this target. Put plainly: qHTS assay to identify small molecule agonists of the androgen receptor (AR) signaling pathway using the MDA cell line (AID 743040; note: nearly all actives have a fitted effect of over 20% in size). In short, it runs like this: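 MDA-kb2 breast carcinoma cells stably carrying an MMTV-driven luciferase reporter (AR- and GR-responsive) were seeded and held 5 h at 37C, 0% CO2, then exposed to compounds in DMSO for 16 h. Luminescence was read 30 min after ONE-Glo addition.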

For assay [10] the target is unchanged. Put plainly: qHTS assay to identify small molecule antagonists of the androgen receptor (AR) signaling pathway using the MDA cell line (AID 743042; note: nearly all actives have a fitted effect of over 55% in size; note: potency is the fitted concentration of half-maximal effect). In short, it runs like this: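 MDA-kb2 cells (human breast carcinoma, stably carrying an MMTV-luciferase reporter responsive to AR and GR) were plated at 3,000 cells/well and preincubated 5 hr at 37C, then given compound plus R1881 agonist for 16 h. ONE-Glo luminescence was read.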

Androgen receptor (Homo sapiens), sequence (P10275 whole entry, looked up): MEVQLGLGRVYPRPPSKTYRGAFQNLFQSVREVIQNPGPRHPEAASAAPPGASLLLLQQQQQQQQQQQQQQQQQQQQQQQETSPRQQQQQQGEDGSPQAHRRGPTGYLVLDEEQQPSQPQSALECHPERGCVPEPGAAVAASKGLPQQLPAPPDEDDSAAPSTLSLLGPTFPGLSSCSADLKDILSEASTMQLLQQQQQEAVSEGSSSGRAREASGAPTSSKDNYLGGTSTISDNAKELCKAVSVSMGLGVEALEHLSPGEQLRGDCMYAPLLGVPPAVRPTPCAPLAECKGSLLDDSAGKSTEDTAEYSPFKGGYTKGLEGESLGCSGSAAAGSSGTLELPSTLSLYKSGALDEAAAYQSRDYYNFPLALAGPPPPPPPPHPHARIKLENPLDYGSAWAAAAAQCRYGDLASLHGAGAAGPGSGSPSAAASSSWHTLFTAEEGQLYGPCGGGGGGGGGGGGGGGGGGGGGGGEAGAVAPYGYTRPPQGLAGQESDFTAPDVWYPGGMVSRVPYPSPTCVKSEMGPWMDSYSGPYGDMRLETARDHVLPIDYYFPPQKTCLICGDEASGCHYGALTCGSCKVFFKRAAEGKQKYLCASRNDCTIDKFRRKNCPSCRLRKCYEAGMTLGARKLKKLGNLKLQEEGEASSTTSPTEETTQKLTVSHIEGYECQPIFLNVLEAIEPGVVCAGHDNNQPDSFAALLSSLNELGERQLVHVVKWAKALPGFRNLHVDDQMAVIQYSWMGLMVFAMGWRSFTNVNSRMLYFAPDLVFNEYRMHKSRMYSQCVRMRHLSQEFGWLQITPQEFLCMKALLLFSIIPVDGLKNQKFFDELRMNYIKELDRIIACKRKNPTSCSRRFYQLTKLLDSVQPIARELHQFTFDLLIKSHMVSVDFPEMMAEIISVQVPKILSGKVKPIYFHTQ

Regarding `Cc1ccc(S(=O)(=O)NC(=O)NC2CCCC2)cc1`, the Potency entry in assay [1], in assay [2], in assay [3], in [4] and in [5] was “inactive” each time.
In the case of `CC(C)CC(C)(C)C`, the Potency result in assay [1], in assay [2], in assay [3], in assay [4] and in [5] was “inactive” each time.
On to `SCCOCCOCCS`, for which the Potency entry in [1], in assay [2], in assay [3], in assay [4] and in assay [5] was “inactive” throughout.
`CC1(C)CC(O)CC(C)(C)N1[O]`: the Potency entry in assay [1], in [2], in assay [3], in assay [4] and in [5] was “inactive” each time.
Turning to `CCCC(=O)OCCC(C)C`, the Potency result in assay [1], in [2], in assay [3], in [6], in assay [7] and in assay [5] was “inactive” each time. The Potency entry in assay [10] was “inactive”. Moreover, the result in assay [8] and in [9] was inactive.
On to `CCCCCO`, for which the Potency result in [1], in [2], in assay [3], in assay [4], in assay [6] and in assay [5] was “inactive” each time.
For the compound `CC(=O)Nc1cccc(N)c1`, the Potency entry in assay [1], in assay [2], in assay [3], in assay [4], in assay [6] and in assay [5] was “inactive” each time.
For `CCOC(C)OCC`, the Potency entry in assay [1], in assay [2], in assay [3], in assay [4] and in assay [5] was “inactive” each time.
As for `CCCC(=O)OCc1ccccc1`, the Potency result in assay [1], in assay [2], in [3], in assay [4] and in [5] was “inactive” in each case.
Turning to `C[Si](C)(C)O[Si](C)(C)O[Si](C)(C)C`, the Potency result in assay [1], in assay [2], in assay [3], in assay [4], in [6] and in assay [5] was “inactive” throughout.
On to `CC(C)(Cc1c[nH]c2ccccc12)NCC(O)COc1ccccc1C#N` (stereo not drawn), for which the Potency result in assay [1] and in assay [6] was “inactive” throughout. Also, the results for the Potency in assay [2] and in assay [3] were 9.44 µM (active) and 13.3 µM (active), respectively.
Take `O=C1c2ccccc2C(=O)c2c1ccc(O)c2O`: the Potency entry in assay [1], in [2], in [3] and in assay [6] was “inactive” throughout.
Take `O=C(NC1CCN(CCc2c[nH]c3ccccc23)CC1)c1ccccc1`: the Potency entry in assay [1] and in [5] was “inactive” each time. Moreover, the Potency was 23.7 µM (active) in [2], 33.5 µM (active) in [3] and 29.8 µM (active) in [4].
For the compound `C=Cc1ccc(C=C)cc1`, the Potency entry in assay [1], in assay [2], in assay [3], in assay [4] and in [5] was “inactive” each time.
As for `O=[N+]([O-])c1ccc(Cl)cc1Cl`, the Potency entry in [1], in assay [2], in [3], in assay [4], in assay [6] and in assay [5] was “inactive” each time.
With `c1ccc(CCNc2nc(-c3ccccc3)cs2)cc1`, the Potency entry in assay [1] and in assay [5] was “inactive” throughout. For the same compound, the Potency in assay [2] was 29.8 µM (active); in assay [3] it was 29.8 µM (active); in assay [4] it was 33.5 µM (active).
Consider `Cc1cc(C)c(C)c(O)c1`, for which the Potency result in assay [1], in assay [2], in assay [3], in assay [4] and in assay [5] was “inactive” each time.
As for `CCCCCCCCCCCC(=O)OCC`, the Potency entry in [1], in assay [2], in [3], in [4], in assay [6] and in [5] was “inactive” throughout.
With `OCC(O)c1ccccc1` (stereo not drawn), the Potency entry in assay [1], in [2], in [3], in [4] and in assay [5] was “inactive” throughout.
In the case of `CC1(C)CC(=O)CC(C)(C)N1`, the Potency result in [1], in assay [2], in [3], in [4], in [6] and in [5] was “inactive” in each case.
Turning to `CCCC1CCCC(=O)O1` (stereo not drawn), the Potency entry in [1], in [2], in assay [3], in assay [4] and in assay [5] was “inactive” throughout.
With `CC(=O)c1ccc(Cl)c(Cl)c1Cl`, the Potency entry in [1], in [2], in assay [3], in [4], in assay [6] and in assay [5] was “inactive” each time.
Take `Cc1ccc2c(Cl)cc(Cl)c(O)c2n1`: the Potency in assay [1] is 23.9 µM (active); in assay [2] it was 1.88 µM (active); in assay [3] it was 2.37 µM (active); in assay [4], 1.88 µM (active); in [5], 9.44 µM (active); in assay [10] it was 2.66 µM (active). In addition, in assay [9], the compound was called inactive.
Consider `CCCCCCCCCCCCCCCCC(=O)O`, for which the Potency result in assay [1], in assay [2], in assay [3], in assay [4], in assay [5] and in assay [10] was “inactive” each time. The compound was called inactive in assay [8] and in assay [9].
Regarding `COc1ccc(CN(CCN(C)C)c2ncccn2)cc1`, the Potency result in [1], in [2], in assay [3], in assay [6] and in [5] was “inactive” throughout.
Turning to `CCCC1CCOC(C)S1` (stereo not drawn), the Potency entry in assay [1], in assay [2], in assay [4], in [6], in assay [7] and in [5] was “inactive” each time. Besides, the Potency entry in assay [10] is “inactive”. The compound was called inactive in assay [8] and in assay [9].
Turning to `O=C1C=CCCC1`, the Potency entry in [1], in [2], in assay [3], in [6] and in assay [5] was “inactive” throughout.
In the case of `O=C(O)CCc1nc2ccccc2[nH]1`, the Potency entry in assay [1], in [2], in [3], in assay [6] and in assay [5] was “inactive” each time.
`CC(C)CCCCCOC(=O)CS`: the Potency entry in [1] and in assay [5] was “inactive” each time. Besides, the Potency in [2] was 61.1 µM (active); in assay [3] it was 54.5 µM (active).
As to `CCCN(C1CCN(C(=O)C2CCNCC2)CC1)[C@@H]1CCc2ccc(OC)cc2C1`, the Potency entry in [1], in [6] and in [10] was “inactive” in each case. The Potency in assay [2] and in [3] was 15.4 µM (active) throughout. For the same compound, the compound was called inactive in assay [8] and in [9].
For the compound `C(/C=C/C=C/Nc1ccccc1)=Nc1ccccc1`, the Potency entry in assay [1], in [2], in assay [3], in [6] and in assay [5] was “inactive” each time.
For `COc1ccc(C(=O)c2ccc(C)cc2)c(O)c1`, the Potency entry in assay [1], in [2], in assay [3] and in [5] was “inactive” in each case.
Turning to `CC1(C)C(=O)NC(=O)N1CO`, the Potency entry in assay [1], in [2], in [3], in assay [6] and in [5] was “inactive” each time.
